Values joined by “and” are separate entries in the source; they are usually repeats but may differ in a detail not shown here. Equal entries are not always repeated. Inconclusive results are not listed. Active and inactive are the calls of the source. The calls were made as follows: active = hit-call score of the fitted dose curve at least 0.9, where 1 is the maximum; inconclusive = response in the unintended direction; inactive = score below 0.9.

Chain of Muscarinic acetylcholine receptor M2 (Homo sapiens) (P08172 whole entry, looked up): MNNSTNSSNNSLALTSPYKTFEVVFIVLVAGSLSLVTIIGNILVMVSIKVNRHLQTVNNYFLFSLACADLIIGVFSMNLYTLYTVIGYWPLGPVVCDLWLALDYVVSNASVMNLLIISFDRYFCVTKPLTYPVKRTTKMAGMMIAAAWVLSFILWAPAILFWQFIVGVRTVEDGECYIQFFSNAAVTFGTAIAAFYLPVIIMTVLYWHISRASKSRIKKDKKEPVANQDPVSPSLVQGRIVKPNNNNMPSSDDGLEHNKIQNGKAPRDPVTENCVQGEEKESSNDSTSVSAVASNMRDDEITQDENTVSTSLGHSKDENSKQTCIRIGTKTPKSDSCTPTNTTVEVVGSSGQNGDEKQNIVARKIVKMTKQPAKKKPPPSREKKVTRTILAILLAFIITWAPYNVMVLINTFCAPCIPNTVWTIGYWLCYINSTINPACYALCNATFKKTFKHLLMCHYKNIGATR
Chain of human Muscarinic, M4 Receptor, CHRM4 (gene 1132) (P08173 whole entry, looked up): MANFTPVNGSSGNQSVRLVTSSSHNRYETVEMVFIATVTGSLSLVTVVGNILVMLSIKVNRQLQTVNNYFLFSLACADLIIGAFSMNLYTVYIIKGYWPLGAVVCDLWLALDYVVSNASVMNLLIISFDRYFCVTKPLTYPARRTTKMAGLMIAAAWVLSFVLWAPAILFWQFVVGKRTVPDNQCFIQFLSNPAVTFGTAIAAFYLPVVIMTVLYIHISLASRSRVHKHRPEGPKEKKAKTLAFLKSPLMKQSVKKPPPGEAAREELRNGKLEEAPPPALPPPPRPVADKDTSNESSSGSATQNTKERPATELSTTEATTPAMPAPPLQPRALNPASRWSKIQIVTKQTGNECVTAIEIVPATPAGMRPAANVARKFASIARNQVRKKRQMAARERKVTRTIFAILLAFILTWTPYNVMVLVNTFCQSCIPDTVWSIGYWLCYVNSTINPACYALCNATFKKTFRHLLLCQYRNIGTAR
Chain of human Dopamine Receptor D4.4 (DRD4.4), DRD4 (gene 1815) (P21917 whole entry, looked up): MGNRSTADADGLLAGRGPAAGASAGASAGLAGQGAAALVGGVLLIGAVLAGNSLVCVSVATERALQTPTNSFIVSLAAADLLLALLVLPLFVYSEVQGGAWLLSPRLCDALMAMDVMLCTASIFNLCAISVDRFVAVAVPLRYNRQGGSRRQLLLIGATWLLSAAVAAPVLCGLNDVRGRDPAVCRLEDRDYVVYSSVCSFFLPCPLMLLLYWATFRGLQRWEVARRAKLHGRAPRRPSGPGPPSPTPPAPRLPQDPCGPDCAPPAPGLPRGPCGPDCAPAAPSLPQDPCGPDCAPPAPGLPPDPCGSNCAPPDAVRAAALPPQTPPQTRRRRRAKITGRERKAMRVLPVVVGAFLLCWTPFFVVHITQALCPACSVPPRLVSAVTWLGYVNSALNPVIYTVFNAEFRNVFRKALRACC
Chain of Muscarinic acetylcholine receptor M5 (Homo sapiens) (P08912 whole entry, looked up): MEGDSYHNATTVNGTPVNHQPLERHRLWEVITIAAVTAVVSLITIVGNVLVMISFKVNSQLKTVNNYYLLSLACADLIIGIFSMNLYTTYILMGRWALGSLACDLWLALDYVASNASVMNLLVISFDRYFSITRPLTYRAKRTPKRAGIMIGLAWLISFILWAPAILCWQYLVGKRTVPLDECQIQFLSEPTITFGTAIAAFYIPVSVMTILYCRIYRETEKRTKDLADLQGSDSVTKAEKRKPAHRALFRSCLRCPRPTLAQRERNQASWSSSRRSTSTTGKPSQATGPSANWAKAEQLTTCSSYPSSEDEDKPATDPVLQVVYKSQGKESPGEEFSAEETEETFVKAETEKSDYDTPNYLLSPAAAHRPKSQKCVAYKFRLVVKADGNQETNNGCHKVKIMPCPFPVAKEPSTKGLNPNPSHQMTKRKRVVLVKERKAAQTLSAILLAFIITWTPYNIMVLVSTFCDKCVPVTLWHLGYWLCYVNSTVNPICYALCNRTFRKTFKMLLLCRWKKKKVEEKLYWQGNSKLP

The target of one assay is human Dopamine Receptor D4.4 (DRD4.4), DRD4 (gene 1815) (UniProt P21917). The assay is described as follows: NVS_GPCR_hDRD4.4: NovaScreen (NVS) G Protein-Coupled Receptor Assay for human Dopamine Receptor D4.4 (DRD4.4) (AID 2283264). The gist of the method:
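Filter-binding assay with a tritiated or iodinated ligand, cell-free receptor prepared from CHO, 1 hour. Loss of bound radioactivity versus DMSO; single 25 uM duplicate screen, then concentration-response for actives.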
The AC50 is the midpoint of the concentration-response curve, whichever way the signal moves. Take `COc1cc(-c2ccc(N)c(OC)c2)ccc1N`: the AC50 is 16700 nM (active).

For the compound `CCN1CCC2(CC1)COc1cc3c(cc12)N(C(=O)c1ccc(-c2ccc(-c4nnc(C)o4)cc2C)cc1)CC3`, the call was inactive.

As to `CC(=O)[O][Hg][c]1ccccc1`, the AC50 is 794 nM (active).

Consider `C=C(C)C(=O)[O][Sn]([CH2]CCC)([CH2]CCC)[CH2]CCC`, for which the AC50 is 1750 nM (active).

The target of another assay is human Dopamine Receptor D2 (DRD2), DRD2 (gene 1813) (UniProt P14416). Kind of assay: NVS_GPCR_hDRD2s: NovaScreen (NVS) G Protein-Coupled Receptor Assay for human Dopamine Receptor D2 (DRD2) (AID 2283266). As to the method: NVS_GPCR_hDRD2s is a biochemical, single-readout assay that uses extracted gene-proteins from CHO in a cell-free assay. Measurements were taken 1.5 hours after chemical dosing in a 96-well plate.NVS_GPCR_hDRD2s is one of one assay component(s) measured or calculated from the NVS_GPCR_hDRD2s assay. It is designed to make measurements of radioligand binding, a form of binding reporter, as detected with scintillation counting signals by Filter-based radiodetection technology.Data from the assay component NVS_GPCR_hDRD2s was analyzed into 1 assay endpoint. This assay endpoint, NVS_GPCR_hDRD2s, was analyzed in the positive analysis fitting direction relative to DMSO as the negative control and baseline of activity. Using a type of binding reporter, loss-of-signal activity can be used to understand changes in the binding as they relate to the gene DRD2. Furthermore, this assay endpoint can be referred to as a primary readout, because the performed assay has only produced 1 assay endpoint. To generalize the intended target to other relatable targets, this assay endpoint is annotated to the gpcr intended target family, where the subfamily is rhodopsin-like receptor.
Chain of human Dopamine Receptor D2 (DRD2), DRD2 (gene 1813) (P14416 whole entry, looked up): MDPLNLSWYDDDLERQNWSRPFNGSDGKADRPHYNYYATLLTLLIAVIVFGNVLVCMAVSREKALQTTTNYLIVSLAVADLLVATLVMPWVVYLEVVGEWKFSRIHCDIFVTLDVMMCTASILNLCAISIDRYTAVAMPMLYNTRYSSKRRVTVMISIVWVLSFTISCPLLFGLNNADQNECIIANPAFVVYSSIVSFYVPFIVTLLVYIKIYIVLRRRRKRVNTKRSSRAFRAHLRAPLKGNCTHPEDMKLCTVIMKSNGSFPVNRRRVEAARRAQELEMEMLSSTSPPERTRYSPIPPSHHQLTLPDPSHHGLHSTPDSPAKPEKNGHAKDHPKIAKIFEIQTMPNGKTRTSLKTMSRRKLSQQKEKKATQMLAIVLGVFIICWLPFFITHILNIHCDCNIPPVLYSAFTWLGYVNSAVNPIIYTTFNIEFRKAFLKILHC
Binding assays used specific radioligands (tritiated, iodinated) with non-radioactive competitive displacement ligands in agonist or antagonist protocols (as indicated) and various reference compounds and inhibitors to titrate specific binding to receptors and transporters. Most enzyme assays (CYPs, kinases, phosphatases, proteases, HDACs) used recombinant protein and specific substrates (fluorescence mostly, some colorimetric and radioactive) and inhibitors, followed by a biochemical separation of substrate and product. All assays for the biochemical HTS were initially run in duplicate at a single concentration (10 uM for CYP450 assays and 25 uM for all others). […] Each assay was run with positive and negative controls, and concurrent controls on every plate. The follow-up (secondary) screen tested active chemical-pairs in concentration series, as well as a few additional assays not tested in the primary screen, some selected negative inactives, and several cases re-run in the concentration series for confirmatory purposes.
Regarding `COc1cc(-c2ccc(N)c(OC)c2)ccc1N`, the AC50 is 5.28 µM (active) and 9.98 µM (active).

In the case of `CCC(=O)C(CC(C)N(C)C)(c1ccccc1)c1ccccc1` (configuration not stated), the half-maximal activity concentration (AC50) was 5.6 µM (active).

As for `CCOP(=S)(OCC)SCSP(=S)(OCC)OCC`, the compound was classed as inactive.

Consider `CC(=O)[O][Hg][c]1ccccc1`, for which the AC50 is 0.428 µM (active).

`C=C(C)C(=O)[O][Sn]([CH2]CCC)([CH2]CCC)[CH2]CCC`: the AC50 is 0.363 µM (active).

On to `O=C(O)C(F)(F)C(F)(F)C(F)(F)C(F)(F)C(F)(F)C(F)(F)C(F)(F)C(F)(F)C(F)(F)C(F)(F)F`, for which the half-maximal activity concentration (AC50) was 11 µM (active).

The target in the next assay is human Histamine 1 Receptor (H1), HRH1 (gene 3269) (UniProt P35367). Kind of assay: NVS_GPCR_hH1: NovaScreen (NVS) G Protein-Coupled Receptor Assay for human Histamine 1 Receptor (H1) (AID 2283268). The essentials: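 Filter-based scintillation detection of radioligand binding to human H1, 1 h incubation; chemicals screened in duplicate at 25 uM, then concentration-response; signal loss relative to DMSO taken as activity.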
Chain of human Histamine 1 Receptor (H1), HRH1 (gene 3269) (P35367 whole entry, looked up): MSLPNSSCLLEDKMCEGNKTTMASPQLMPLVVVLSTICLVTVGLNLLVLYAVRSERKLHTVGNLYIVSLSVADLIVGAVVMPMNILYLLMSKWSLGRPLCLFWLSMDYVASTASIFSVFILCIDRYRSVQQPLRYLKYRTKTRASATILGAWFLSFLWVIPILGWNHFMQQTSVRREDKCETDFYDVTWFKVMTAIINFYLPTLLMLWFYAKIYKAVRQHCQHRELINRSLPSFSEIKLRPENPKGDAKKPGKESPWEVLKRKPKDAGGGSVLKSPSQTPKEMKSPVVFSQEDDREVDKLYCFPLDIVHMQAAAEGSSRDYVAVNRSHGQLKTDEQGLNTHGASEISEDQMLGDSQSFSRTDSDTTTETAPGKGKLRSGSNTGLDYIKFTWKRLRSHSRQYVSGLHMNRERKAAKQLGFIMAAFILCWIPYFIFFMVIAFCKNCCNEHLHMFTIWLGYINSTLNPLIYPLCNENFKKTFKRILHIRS
Take `CCC(=O)C(CC(C)N(C)C)(c1ccccc1)c1ccccc1` (configuration not stated): the half-maximal activity concentration (AC50) is 7250 nM (active).

For `CCN1CCC2(CC1)COc1cc3c(cc12)N(C(=O)c1ccc(-c2ccc(-c4nnc(C)o4)cc2C)cc1)CC3`, the AC50 is 32200 nM (active).

On to `CC(=O)[O][Hg][c]1ccccc1`, for which the AC50 is 1180 nM (active).

Consider `C=C(C)C(=O)[O][Sn]([CH2]CCC)([CH2]CCC)[CH2]CCC`, for which the half-maximal activity concentration (AC50) was 1960 nM (active).

In another assay the target is D(1A) dopamine receptor (Homo sapiens) (UniProt P21728). Kind of assay: NVS_GPCR_hDRD1: NovaScreen (NVS) G Protein-Coupled Receptor Assay for human Dopamine Receptor D1 (DRD1) (AID 2283269). The gist of the method: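 Radioligand displacement binding on membranes/protein extracted from HEK293 expressing human D1, cell-free; read 1 h after dosing by filter-based scintillation counting. Primary screen in duplicate at 25 uM, actives followed up in concentration series; signal loss versus DMSO baseline.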
Chain of D(1A) dopamine receptor (Homo sapiens) (P21728 whole entry, looked up): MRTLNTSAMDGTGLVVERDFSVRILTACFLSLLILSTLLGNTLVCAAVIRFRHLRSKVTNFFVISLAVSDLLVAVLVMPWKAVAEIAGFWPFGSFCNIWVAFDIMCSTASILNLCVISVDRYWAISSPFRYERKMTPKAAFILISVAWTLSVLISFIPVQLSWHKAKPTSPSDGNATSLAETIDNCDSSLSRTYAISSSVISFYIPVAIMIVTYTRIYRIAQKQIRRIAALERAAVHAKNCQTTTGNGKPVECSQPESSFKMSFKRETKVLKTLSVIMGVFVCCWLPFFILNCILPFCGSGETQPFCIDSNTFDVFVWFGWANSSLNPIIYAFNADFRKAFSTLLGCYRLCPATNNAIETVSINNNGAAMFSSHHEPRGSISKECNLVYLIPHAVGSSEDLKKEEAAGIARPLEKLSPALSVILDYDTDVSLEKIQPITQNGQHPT
`CCOC(=O)/C=C(C)/C=C/C[C@@H](C)CCCC(C)C`: the AC50 is 32100 nM (active).

Turning to `CCN1CCC2(CC1)COc1cc3c(cc12)N(C(=O)c1ccc(-c2ccc(-c4nnc(C)o4)cc2C)cc1)CC3`, the AC50 was 5490 nM (active).

Regarding `O=C1C2(Cl)C3(Cl)C4(Cl)C(Cl)(Cl)C5(Cl)C3(Cl)C1(Cl)C5(Cl)C24Cl` (configuration not stated), the result was inactive.

For `Oc1c(I)cc(I)cc1I`, the compound was called inactive.

For the compound `CC(=O)[O][Hg][c]1ccccc1`, the AC50 was 104 nM (active).

Consider `Nc1cccc2ccccc12`, for which the AC50 is 37800 nM (active).

Turning to `C=C(C)C(=O)[O][Sn]([CH2]CCC)([CH2]CCC)[CH2]CCC`, the half-maximal activity concentration (AC50) was 326 nM (active).

In the case of `O=C(c1ccccc1)C(Cl)Cl`, the call was inactive.

Turning to `O=C(O)C(F)(F)C(F)(F)C(F)(F)C(F)(F)C(F)(F)C(F)(F)C(F)(F)C(F)(F)C(F)(F)C(F)(F)F`, the result was inactive.

For another assay, the target named is Muscarinic acetylcholine receptor M1 (Homo sapiens) (UniProt P11229). Kind of assay: NVS_GPCR_hM1: NovaScreen (NVS) G Protein-Coupled Receptor Assay for human Muscarinic, M1 Receptor (AID 2283270). The essentials: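 Actives from a duplicate 25 uM single-point screen were retested in concentration series. Binding measured as displacement of a radioligand from CHO-derived receptor preparation, 1 h incubation, filtration and scintillation counting, analysed as signal loss against DMSO.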
Chain of Muscarinic acetylcholine receptor M1 (Homo sapiens) (P11229 whole entry, looked up): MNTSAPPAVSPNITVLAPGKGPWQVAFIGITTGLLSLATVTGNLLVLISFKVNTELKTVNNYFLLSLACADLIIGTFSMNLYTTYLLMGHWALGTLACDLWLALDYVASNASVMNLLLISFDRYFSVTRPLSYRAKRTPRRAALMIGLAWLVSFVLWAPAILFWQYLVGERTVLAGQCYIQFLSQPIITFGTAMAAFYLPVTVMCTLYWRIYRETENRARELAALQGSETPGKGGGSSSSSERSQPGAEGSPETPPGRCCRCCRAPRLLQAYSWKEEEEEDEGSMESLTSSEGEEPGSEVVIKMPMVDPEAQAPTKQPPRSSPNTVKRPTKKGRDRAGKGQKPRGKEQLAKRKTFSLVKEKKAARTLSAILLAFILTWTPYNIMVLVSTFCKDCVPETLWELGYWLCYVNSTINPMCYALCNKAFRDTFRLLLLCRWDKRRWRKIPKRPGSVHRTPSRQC
With `CCC(=O)C(CC(C)N(C)C)(c1ccccc1)c1ccccc1` (configuration not stated), the AC50 was 6920 nM (active).

Regarding `CCN1CCC2(CC1)COc1cc3c(cc12)N(C(=O)c1ccc(-c2ccc(-c4nnc(C)o4)cc2C)cc1)CC3`, the AC50 is 646 nM (active).

Regarding `CC(=O)[O][Hg][c]1ccccc1`, the AC50 is 1390 nM (active).

Consider `C=C(C)C(=O)[O][Sn]([CH2]CCC)([CH2]CCC)[CH2]CCC`, for which the half-maximal activity concentration (AC50) is 1900 nM (active).

On to `CC(C)(C)CC(C)(C)c1ccc(O)cc1`, for which the call was inactive.

In a further assay the target is human Leukotriene B4 Receptor 1 (LTB4-BLT1), LTB4R (gene 1241) (UniProt Q15722). Kind of assay: NVS_GPCR_hLTB4_BLT1: NovaScreen (NVS) G Protein-Coupled Receptor Assay for human Leukotriene B4 Receptor 1 (LTB4-BLT1) (AID 2283271). The essentials: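 Cell-free human neutrophil receptor preparation, 1 h exposure, radioligand binding read by filter scintillation counting. Single 25 uM duplicate screen, then concentration series topping at 50 uM; binding loss scored against DMSO baseline.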
Chain of human Leukotriene B4 Receptor 1 (LTB4-BLT1), LTB4R (gene 1241) (Q15722 whole entry, looked up): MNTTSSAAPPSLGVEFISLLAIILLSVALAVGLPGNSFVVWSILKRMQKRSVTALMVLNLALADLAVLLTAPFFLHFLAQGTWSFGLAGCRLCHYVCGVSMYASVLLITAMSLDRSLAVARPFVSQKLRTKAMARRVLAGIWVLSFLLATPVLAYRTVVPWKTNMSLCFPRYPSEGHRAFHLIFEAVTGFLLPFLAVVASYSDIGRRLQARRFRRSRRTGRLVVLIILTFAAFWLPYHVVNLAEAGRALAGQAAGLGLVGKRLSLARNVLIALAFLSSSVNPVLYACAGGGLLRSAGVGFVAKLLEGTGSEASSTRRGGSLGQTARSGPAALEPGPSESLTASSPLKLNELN
For `CC(=O)[O][Hg][c]1ccccc1`, the concentration at half-maximal activity (AC50) is 21000 nM (active).

On to `CC(C)(C)c1cc(O)ccc1O`, for which the outcome was inactive.

For the compound `O=C(O)C(F)(F)C(F)(F)C(F)(F)C(F)(F)C(F)(F)C(F)(F)C(F)(F)C(F)(F)C(F)(F)C(F)(F)F`, the half-maximal activity concentration (AC50) was 33400 nM (active).

The next assay deals with Muscarinic acetylcholine receptor M3 (Homo sapiens) (UniProt P20309). The assay is described as follows: NVS_GPCR_hM3: NovaScreen (NVS) G Protein-Coupled Receptor Assay for human Muscarinic, M3 Receptor (AID 2283272). The gist of the method: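 Radioligand displacement binding on human M3 receptor in CHO-derived membranes, 1 h incubation, filter-based scintillation counting. Primary screen in duplicate at 25 uM; actives followed up in concentration series; loss of signal versus DMSO.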
Chain of Muscarinic acetylcholine receptor M3 (Homo sapiens) (P20309 whole entry, looked up): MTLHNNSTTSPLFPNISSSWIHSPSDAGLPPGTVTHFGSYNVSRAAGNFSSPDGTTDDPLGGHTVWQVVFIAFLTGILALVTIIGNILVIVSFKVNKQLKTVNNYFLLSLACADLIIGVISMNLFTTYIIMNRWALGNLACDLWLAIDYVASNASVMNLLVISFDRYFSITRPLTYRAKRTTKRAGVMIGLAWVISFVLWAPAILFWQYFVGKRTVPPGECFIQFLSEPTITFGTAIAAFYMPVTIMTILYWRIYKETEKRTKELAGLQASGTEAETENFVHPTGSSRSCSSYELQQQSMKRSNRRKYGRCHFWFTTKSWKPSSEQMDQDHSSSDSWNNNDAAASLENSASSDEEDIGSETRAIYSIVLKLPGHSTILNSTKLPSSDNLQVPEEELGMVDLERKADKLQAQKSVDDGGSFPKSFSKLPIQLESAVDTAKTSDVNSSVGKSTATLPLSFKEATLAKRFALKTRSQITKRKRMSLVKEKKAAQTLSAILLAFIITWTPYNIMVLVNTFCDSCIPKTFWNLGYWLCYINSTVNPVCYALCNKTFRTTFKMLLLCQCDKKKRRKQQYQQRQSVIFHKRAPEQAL
As to `CCC(=O)C(CC(C)N(C)C)(c1ccccc1)c1ccccc1` (configuration not stated), the AC50 was 10700 nM (active).

As for `CCN1CCC2(CC1)COc1cc3c(cc12)N(C(=O)c1ccc(-c2ccc(-c4nnc(C)o4)cc2C)cc1)CC3`, the AC50 is 676 nM (active).

With `O=C1C2(Cl)C3(Cl)C4(Cl)C(Cl)(Cl)C5(Cl)C3(Cl)C1(Cl)C5(Cl)C24Cl` (configuration not stated), the compound was classed as inactive.

On to `CC(=O)[O][Hg][c]1ccccc1`, for which the half-maximal activity concentration (AC50) is 562 nM (active).

With `C=C(C)C(=O)[O][Sn]([CH2]CCC)([CH2]CCC)[CH2]CCC`, the concentration at half-maximal activity (AC50) is 2670 nM (active).

For a further assay, the target named is Muscarinic acetylcholine receptor M2 (Homo sapiens) (UniProt P08172). The assay is described as follows: NVS_GPCR_hM2: NovaScreen (NVS) G Protein-Coupled Receptor Assay for human Muscarinic, M2 Receptor (AID 2283273). The essentials:
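CHO-expressed human M2 receptor preparation, competitive displacement of a radioligand read by filter-based scintillation counting after 1 h. Single 25 uM duplicate screen, then concentration-response follow-up of actives; DMSO baseline.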
With `CCC(=O)C(CC(C)N(C)C)(c1ccccc1)c1ccccc1` (configuration not stated), the concentration at half-maximal activity (AC50) is 9960 nM (active).

Regarding `CCN1CCC2(CC1)COc1cc3c(cc12)N(C(=O)c1ccc(-c2ccc(-c4nnc(C)o4)cc2C)cc1)CC3`, the concentration at half-maximal activity (AC50) was 1320 nM (active).

For the compound `O=C1C2(Cl)C3(Cl)C4(Cl)C(Cl)(Cl)C5(Cl)C3(Cl)C1(Cl)C5(Cl)C24Cl` (configuration not stated), the call was inactive.

For the compound `CC(=O)[O][Hg][c]1ccccc1`, the AC50 was 909 nM (active).

With `C=C(C)C(=O)[O][Sn]([CH2]CCC)([CH2]CCC)[CH2]CCC`, the AC50 is 5320 nM (active).

For `CC(C)(C)CC(C)(C)c1ccc(O)cc1`, the call was inactive.

In another assay the target is human Muscarinic, M4 Receptor, CHRM4 (gene 1132) (UniProt P08173). Kind of assay: NVS_GPCR_hM4: NovaScreen (NVS) G Protein-Coupled Receptor Assay for human Muscarinic, M4 Receptor (AID 2283274). The gist of the method:
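Filter-based scintillation counting of radioligand bound to CHO-expressed human M4 preparations after 1 h; loss of signal fitted versus DMSO. Initial duplicate testing at 25 uM, concentration-response follow-up for actives.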
Turning to `CCC(=O)C(CC(C)N(C)C)(c1ccccc1)c1ccccc1` (configuration not stated), the half-maximal activity concentration (AC50) is 8300 nM (active).

Take `CCN1CCC2(CC1)COc1cc3c(cc12)N(C(=O)c1ccc(-c2ccc(-c4nnc(C)o4)cc2C)cc1)CC3`: the AC50 was 1900 nM (active).

Take `O=C1C2(Cl)C3(Cl)C4(Cl)C(Cl)(Cl)C5(Cl)C3(Cl)C1(Cl)C5(Cl)C24Cl` (configuration not stated): the compound was called inactive.

With `CC(=O)[O][Hg][c]1ccccc1`, the AC50 is 770 nM (active).

Consider `C=C(C)C(=O)[O][Sn]([CH2]CCC)([CH2]CCC)[CH2]CCC`, for which the half-maximal activity concentration (AC50) is 19100 nM (active).

The next assay has as its target Muscarinic acetylcholine receptor M5 (Homo sapiens) (UniProt P08912). Kind of assay: NVS_GPCR_hM5: NovaScreen (NVS) G Protein-Coupled Receptor Assay for human Muscarinic, M5 Receptor (AID 2283275). The gist of the method: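 Chemicals passing a primary duplicate screen at 25 uM were run as singleton concentration series, maximum 50 uM. Displacement of a specific radioligand from CHO-extracted receptor was read by filter scintillation after 1 h, relative to DMSO.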
For `CCC(=O)C(CC(C)N(C)C)(c1ccccc1)c1ccccc1` (configuration not stated), the AC50 is 4570 nM (active).

With `CCN1CCC2(CC1)COc1cc3c(cc12)N(C(=O)c1ccc(-c2ccc(-c4nnc(C)o4)cc2C)cc1)CC3`, the half-maximal activity concentration (AC50) is 2030 nM (active).

As to `CC(=O)[O][Hg][c]1ccccc1`, the half-maximal activity concentration (AC50) is 591 nM (active).

Take `C=C(C)C(=O)[O][Sn]([CH2]CCC)([CH2]CCC)[CH2]CCC`: the half-maximal activity concentration (AC50) was 1230 nM (active).

For the compound `O=C(Nc1ccc2[nH]ccc2c1)c1cc2cc(F)ccc2n1Cc1cccc(F)c1`, the call was inactive.
